In the library only some 17% were active in any assay of this set; here they are far more common.
HepG2 viability: kills HepG2 cells in TGF-b inhibitor counter-screen; HepG2 CAGA-GFP viability, ATP luminescence, 18 h; Potency, µM (series often up to 46.1 µM), inactives show top-dose activity change, negative = cytotoxicity, usual class: cytotoxic; hit rate 0.76% among 410,000; AID 588856
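HepG2 CAGA-GFP cells (1000/well, DMEM with 1% FBS) received compound, then TGF-beta at 500 pg/mL final, and were incubated 18 hours at 37 degrees C. Viability was read by CellTiter-Glo luminescence. Media-only wells were set as complete cell-killing and DMSO as no toxicity.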
ATXN viability: viability counter-screen for ATXN expression inhibitors. S2 cells (HEK-293 line with an ATXN2-luciferase reporter) viability, CellTiter-Fluor protease fluorescence, 24 h. AID 651635. hit rate 0.49% among 400,000. Potency, µM (highest dose often 56.7 µM), hits mostly cytotoxic; note: nearly all actives have a fitted effect of over 40% in size
TGFb inhibitor: blocks TGF-b signaling; hit rate 1.2% among 410,000; HepG2 CAGA-GFP TGF-b/SMAD3 reporter, GFP fluorescence, 18 h; TGF-beta stimulated, 500 pg/mL final; Potency, µM (highest dose often 46.1 µM), for inactives: at the highest dose activity, negative = inhibition, usual class: inhibitors; note: % is set by controls: 0 for no effect and ±100 for the full control effect; nearly all actives have a fitted effect of over 65% in size
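Cell-based qHTS in HEPG2 carrying a CAGA-GFP Smad reporter; compounds added before 500 pg/mL final TGF-beta, 18 h incubation at 37 degrees C, GFP fluorescence quantified per cell by imaging cytometry.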
DT40 TDP1 CPT: DT40-hTDP1 cell growth loss with CPT. Potency, µM (top dose mostly 46.2 µM), without a hit: at the highest dose activity change, negative = growth inhibition, actives largely listed as inhibitors. chicken DT40 Tdp1-/-;hTDP1 cells + 20 nM CPT, ATP luminescence, 48 h. hit rate 12% among 420,000; note: % is set by controls: 0 for no effect and ±100 for the full control effect; nearly all actives have a fitted effect of over 55% in size
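Cell growth measured by CellTiter-Glo luminescence after a minimum 48 h, 37 C compound exposure with 20 nM CPT in Tdp1-knockout DT40 cells stably expressing hTDP1, seeded 400/well; qHTS titration format.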
TDP1 cell noCPT: qHTS for Inhibitors of human tyrosyl-DNA phosphodiesterase 1 (TDP1): qHTS in cells in absence of CPT | DT40 Tdp1-/- hTDP1 cells, no CPT, ATP luminescence, 48 h | Potency, µM (titrated, usually from 46.2 µM), for the others: top-dose activity change, negative = growth inhibition, actives largely listed as inhibitors | hit rate 15% among 420,000; note: % is set by controls: 0 for no effect and ±100 for the full control effect; nearly all actives have a fitted effect of over 55% in size
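Chicken DT40 Tdp1-/- cells complemented with human TDP1, screened without camptothecin (DMSO vehicle only), 400 cells/well. Compounds pin-transferred, cells incubated at 37 °C for at least 48 hr. Growth read as ATP-dependent luminescence (CellTiter-Glo, 30 min at RT).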
ATXN2 expr inh: ATXN2 expression inhibition; HEK-293 ATXN2-luciferase reporter, luminescence, 24 h; Potency, µM (titrated, usually from 57 µM), without a hit: top-dose activity change, negative = inhibition, usual class: inhibitors; hit rate 0.72% among 360,000; note: % is set by controls: 0 for no effect and ±100 for the full control effect; nearly all actives have a fitted effect of over 55% in size
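qHTS (up to 57 uM final) was run with 24 h compound exposure of reporter cells at 37 °C. Each well was multiplexed: SteadyGlo luminescence measured ATXN2-luciferase expression after a fluorogenic Gly-Phe-AFC viability readout (25 uM final).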
An asterisk follows results filed as active; [ ] = dose if it differs, or a comment. Calls come from the whole dose curve; as a rule, active = well fitted curve in the direction sought with a large enough effect; inconclusive = small, poorly fitted or top-dose-only effect, or another doubt; inactive = no such curve, though single readings can be large; an effect the other way counts as inactive or inconclusive. Potency is the fitted concentration of half-maximal effect.

For O=C(Nc1ccc(N2CCOCC2)cc1)c1ccc2nc(-c3ccco3)c(-c3ccco3)nc2c1 the results were HepG2 viability -3%, ATXN viability inactive, TGFb inhibitor -4%, DT40 TDP1 CPT -26%, TDP1 cell noCPT inconclusive and ATXN2 expr inh inconclusive.
CCOC(=O)c1ccc(CN(Cc2ccc(F)cc2)S(=O)(=O)c2cc(C(=O)Nc3cccc(C(F)(F)F)c3)ccc2F)cc1 was read as HepG2 viability -14%, TGFb inhibitor -17%, DT40 TDP1 CPT 13µM* and TDP1 cell noCPT 23µM*.
CCCc1ccc(C2=Nn3c(nnc3C(C)C)SC2)cc1 was read as HepG2 viability -22%, ATXN viability inactive, TGFb inhibitor 1%, DT40 TDP1 CPT inconclusive, TDP1 cell noCPT inconclusive and ATXN2 expr inh inconclusive.
`O=C(c1ccc(F)c(F)c1)N1CCOc2ccc(CN3CCN(CCO)CC3)cc2C1` gave ATXN viability inactive, DT40 TDP1 CPT 22% and TDP1 cell noCPT -11%.
CCOP(=O)(OCC)c1nc(Cc2ccccc2)oc1NCc1ccccc1 was read as HepG2 viability -5%, ATXN viability inactive, TGFb inhibitor 1%, DT40 TDP1 CPT inconclusive and TDP1 cell noCPT inconclusive.
Nc1ccc(C(=O)Nc2ccc(Nc3ccncc3)cc2)cc1 was read as HepG2 viability -47%, ATXN viability inactive, TGFb inhibitor -21%, DT40 TDP1 CPT inconclusive and TDP1 cell noCPT 29µM*.
O=C(Nc1nnc(S(=O)(=O)N2CCCCC2)s1)c1ccc(F)cc1 was read as HepG2 viability -15%, TGFb inhibitor -7%, DT40 TDP1 CPT -10% and TDP1 cell noCPT -17%.
Cc1cc(C)c(C)c(S(=O)(=O)N2CCN(C(=O)c3ccccc3OCc3c(C)noc3C)CC2)c1C was read as HepG2 viability -3%, ATXN viability inactive, TGFb inhibitor 12%, DT40 TDP1 CPT inconclusive, TDP1 cell noCPT 18µM* and ATXN2 expr inh -17%.
`CCSc1nc2nccnc2c(=O)[nH]1` gave HepG2 viability 7%, ATXN viability inconclusive, TGFb inhibitor -5%, DT40 TDP1 CPT -19%, TDP1 cell noCPT -18% and ATXN2 expr inh -1%.
`O=c1c2ccccc2nc(-c2ccco2)n1CCc1ccc(O)cc1` gave HepG2 viability -10%, ATXN viability inconclusive, TGFb inhibitor 13%, DT40 TDP1 CPT inconclusive and TDP1 cell noCPT 5.8µM*.
For COc1cccc(NC(CNS(=O)(=O)c2ccc(C)cc2)c2ccccc2)c1 (stereo unspecified) the results were HepG2 viability -94%, ATXN viability inconclusive, TGFb inhibitor 14µM*, DT40 TDP1 CPT inconclusive, TDP1 cell noCPT inconclusive and ATXN2 expr inh inconclusive.
Screening CCc1ccc(NC(=O)c2nc(SCc3ccccc3F)ncc2Cl)cc1 returned HepG2 viability 6%, TGFb inhibitor 21%, DT40 TDP1 CPT -30% and TDP1 cell noCPT -29%.
Cc1cccc(CCNC(=O)C2CC(O)CN2C(=O)Nc2ccccc2)c1 (stereo unspecified) was read as HepG2 viability -42%, ATXN viability inactive, TGFb inhibitor -13%, DT40 TDP1 CPT -3% and TDP1 cell noCPT 0%.
`Cn1c2c(c(=O)c3ccccc31)C[C@@H](O)C(C)(C)O2` gave DT40 TDP1 CPT -15%[9.04 µM] and TDP1 cell noCPT -10%[9.04 µM].
For CCOC(=O)c1sc2nc(C)[nH]c(=S)c2c1C the results were HepG2 viability -7%, ATXN viability inactive, TGFb inhibitor -15%, DT40 TDP1 CPT inconclusive, TDP1 cell noCPT 21µM* and ATXN2 expr inh 6%.
`COc1ccc(C2C(C(=O)Nc3ccc(C)cc3C)=C(C)Nc3nc(SC)nn32)cc1OC` (stereo unspecified) gave HepG2 viability 11%, ATXN viability inactive, TGFb inhibitor -4%, DT40 TDP1 CPT -11%, TDP1 cell noCPT -14% and ATXN2 expr inh 5%.
Cc1cc(OCC(=O)NC(C)c2ccccc2)ccc1[N+](=O)[O-] (stereo unspecified) was read as HepG2 viability -12%, ATXN viability inactive, TGFb inhibitor -11%, DT40 TDP1 CPT 18µM*, TDP1 cell noCPT 16µM* and ATXN2 expr inh inconclusive.
`COc1ccc(-c2cc(C(F)(F)F)n3nc(C(=O)Nc4cc(C)on4)cc3n2)cc1OC` gave HepG2 viability -25%, ATXN viability inactive, TGFb inhibitor 0%, DT40 TDP1 CPT -20%, TDP1 cell noCPT -29% and ATXN2 expr inh 3%.
For CC(=O)c1ccc(C(=O)N2CCc3c([nH]c4ccccc34)C2c2ccccn2)s1 (stereo unspecified) the results were HepG2 viability -20%, ATXN viability inactive, TGFb inhibitor -20%, DT40 TDP1 CPT inconclusive, TDP1 cell noCPT 21µM* and ATXN2 expr inh -6%.
Screening CCn1c(C)cc(C(=O)CSc2nnc(C3CC3)n2C2CC2)c1C returned HepG2 viability -4%, ATXN viability inconclusive, TGFb inhibitor -10%, DT40 TDP1 CPT inconclusive and TDP1 cell noCPT inconclusive.
`COC(=O)c1sc(=S)n(-c2ccccc2OC)c1N` gave HepG2 viability -29%, ATXN viability inactive, TGFb inhibitor -5%, DT40 TDP1 CPT -7%, TDP1 cell noCPT -12% and ATXN2 expr inh -1%.
CCOCCn1ccc2c(OCC(=O)Nc3ccc(OC(F)(F)F)cc3)cccc2c1=O was read as HepG2 viability -30%, ATXN viability inactive, TGFb inhibitor -12%, DT40 TDP1 CPT -26%, TDP1 cell noCPT inconclusive and ATXN2 expr inh -4%.
`CCOC(=O)C1=C[C@@H](C(C)C)N(S(=O)(=O)c2ccc(C)cc2)[C@H]1c1ccc(C(F)(F)F)cc1` gave HepG2 viability -44%, ATXN viability inactive, TGFb inhibitor inconclusive, DT40 TDP1 CPT inconclusive, TDP1 cell noCPT 12µM* and ATXN2 expr inh 1%.
CC(C)C(=O)NC(c1ccc([N+](=O)[O-])cc1)c1c(O)ccc2ccccc12 (stereo unspecified) was read as HepG2 viability -42%, ATXN viability inconclusive, TGFb inhibitor inconclusive, DT40 TDP1 CPT 18µM*, TDP1 cell noCPT inconclusive and ATXN2 expr inh inconclusive.
